# Measurements: PubChem BioAssay (NCI)
# The panel holds about 83,000 compounds, 20% with a hit somewhere; the sample as a whole holds those more often.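 Testing used 96-well plates and a 48-hour single-concentration exposure. Example: -40 means 40% of the starting cells died.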 Unmarked numbers belong to inactive results. Activity calls are given as the source filed them. The calls were made as follows: active = growth percent below 10; inactive = the rest.
# Test system: BT-549 breast
# Experiment: NCI-60 one-dose screen, 48 h (100 = growth as untreated, 0 = no growth, -100 = all killed)
# Conditions: 10 µM unless noted
row,Structure (SMILES),growth
1,Cc1nn(-c2cccc(Cl)c2)c(C)c1N=Nc1ccc(Br)cc1,97.6%
2,O=C(N/N=C\c1cc(Br)ccc1O)c1ccncc1,45.2%
3,CC(C)OC1OC(OC(C)C)C(OC(C)C)OC1OC(C)C (stereo not drawn),102%
4,COc1ccc2c(c1)C1=NN(C(=O)CO)[C@H](c3ccc(OC(F)(F)F)cc3)[C@@H]1CC2,127%
5,Cn1c(-c2ccccc2)cc(=O)n1-c1ccccc1,110%
6,CC(C)(C)c1ccc(C(=O)Nc2sc3cc(O)ccc3c2C(N)=O)cc1,85.4%
7,O=C1N(Cc2ccccc2Cl)c2ccccc2C12NN=C(c1ccccc1)S2 (stereo not drawn),70%
8,CC(=O)c1ccc(N2C(=O)c3ccc(Oc4ccccc4)cc3C2=O)cc1,98.8%
9,CC1CCCN(CCCCOc2ccc(-c3ccc(C#N)cc3)cc2)C1 (stereo not drawn),85.6%
10,CNC(=O)c1c(NC(=O)c2cccc(C(F)(F)F)c2)sc2c1CCC(=O)C2,-14.8% (active)
11,OC(COCc1ccccc1)COCc1ccccc1,98.6%
12,CN1CCCN(CCNc2nccc(-c3c(-c4cccc(O)c4)nc4sccn34)n2)S1(=O)=O,62.9%
13,CC(=O)NC1C(O[C@H]2C[C@H]3[C@@H]4CC=C5C[C@@H](O)CC[C@]5(C)[C@H]4CC[C@]3(C)[C@H]2[C@H](C)C(=O)CCC(C)C)OCC(O)C1O (stereo partly drawn),31.3%
14,CN(C)c1nc(-c2cccs2)n2nc(-c3ccc(Cl)cc3)cc2n1,68.7%
15,O=C1NN(C(=O)c2ccccc2)C(c2ccc(Cl)c(Cl)c2)=C/C1=C\c1ccccc1[N+](=O)[O-],-7.17% [6.75 µM] (active)
16,COc1ccc(C(=O)OC2C(OC3C(O)COC(O[C@H]4C[C@H]5[C@@H]6CC=C7C[C@@H](O)CC[C@]7(C)[C@H]6CC[C@]5(C)[C@H]4[C@H](C)C(=O)CCC(C)C)C3OC(=O)C(C)C)OCC(O)C2O)cc1 (stereo partly drawn),14.6%
17,CCSCC1CC(O)(c2ccccc2)C(c2ccccc2)C(c2ccc(F)cc2)O1 (stereo not drawn),-12.1% (active)
18,Nc1c(N)c2ccccc2c2ccccc12,112%
19,Cc1csc(N/N=C/c2ccncc2)n1,105%
20,COc1ccc(-c2cc(C(=O)Nc3ccc(C)cc3)nc3[nH]c(=O)sc23)cc1,75.9%
21,COc1ccccc1-[n+]1cc(-c2ccc(-c3ccccc3)cc2)n2c1CCCCC2,-1.37% (active)
22,COc1ccc(/C=N/NC(N)=S)c(OC)n1,102%
23,Nc1c(Br)cc2c(c1Br)Cc1cc(Cl)ccc1-2,128%
24,Nc1nc(NC2CC2)cc(-c2cccc(Cl)c2Cl)n1,54.7%
25,COc1cc2c(c(OC)c1O)C(=O)C(OC)C(c1ccc(O)c(O)c1)O2 (stereo not drawn),-14.6% (active)

# Test system: MDA-MB-435 melanoma
# Experiment: as above
# Conditions: 10 µM unless noted
row,Structure (SMILES),growth
1,COc1cc(C2CC(c3ccccc3)=NN2C=O)ccc1Oc1nc2c(c(=O)n(C)c(=O)n2C)n1C (stereo not drawn),56.8%
2,COc1ccc2[nH]cc(C3(c4c[nH]c5ccc(OC)cc45)C(=O)Nc4ccc(F)cc43)c2c1,9.03% (active)
3,CC1=CC(=O)OC1C/C=C(\C)CCC1[C@@]2(C)CCC[C@@](C)(C(=O)O)C2CC[C@@]1(C)O (stereo partly drawn),16.7%
4,CC1=C(/C=C/C(C)=C/C=C(C(=O)O)\C(C)=C\C(=O)O)C(C)(C)CCC1,116%
5,CCN(CCC#N)c1ccccc1,109%
6,CCCCOC(=O)c1cc(O)c(O)c(O)c1,74.8%
7,COc1cccc(-c2nc3sccn3c2-c2ccnc(NCCN3CCCNS3(=O)=O)n2)c1,54.1%
8,CC(=O)Oc1ccccc1C(=O)Nc1ncc([N+](=O)[O-])s1,24.2%
9,Cc1ccc([C@H]2c3[nH]c4ccccc4c3C[C@H]3C(=O)N(CCCCCCC(=O)NO)CC(=O)N23)cc1,38.3%
10,COc1ccc(-c2cc(-c3cn(-c4cccc(Cl)c4)nc3-c3ccc(OC)cc3)[nH]c(=S)n2)cc1,63.5%
11,CCn1c(Cc2ccccc2Nc2c(Cl)cccc2Cl)nnc1SCC(=O)Nc1ccccc1C(F)(F)F,99.5%
12,COc1cc(/C=C/c2cc(/C=C/c3ccc(O)c(OC)c3)n(C(=O)c3ccccc3Br)n2)ccc1O,-30.5% (active)
13,CCOC(=O)C(Cc1ccccc1)n1c(O)c(/C=N/c2ncc(Cc3ccc(Cl)cc3Cl)s2)sc1=S (stereo not drawn),17.2%
14,Cc1nn(-c2cccc(Cl)c2)c(C)c1N=Nc1ccc(Br)cc1,99.8%
15,O=C(N/N=C\c1cc(Br)ccc1O)c1ccncc1,64.1%
16,CC(C)OC1OC(OC(C)C)C(OC(C)C)OC1OC(C)C (stereo not drawn),110%
17,COc1ccc2c(c1)C1=NN(C(=O)CO)[C@H](c3ccc(OC(F)(F)F)cc3)[C@@H]1CC2,116%
18,Cn1c(-c2ccccc2)cc(=O)n1-c1ccccc1,98.4%
19,CC(C)(C)c1ccc(C(=O)Nc2sc3cc(O)ccc3c2C(N)=O)cc1,83.9%

row,Structure (SMILES),growth
1,O=C1N(Cc2ccccc2Cl)c2ccccc2C12NN=C(c1ccccc1)S2 (stereo not drawn),68.5%
2,CC(=O)c1ccc(N2C(=O)c3ccc(Oc4ccccc4)cc3C2=O)cc1,96.3%
3,CC1CCCN(CCCCOc2ccc(-c3ccc(C#N)cc3)cc2)C1 (stereo not drawn),99.4%
4,CNC(=O)c1c(NC(=O)c2cccc(C(F)(F)F)c2)sc2c1CCC(=O)C2,4.37% (active)
5,OC(COCc1ccccc1)COCc1ccccc1,112%
6,CN1CCCN(CCNc2nccc(-c3c(-c4cccc(O)c4)nc4sccn34)n2)S1(=O)=O,11%
7,CC(=O)NC1C(O[C@H]2C[C@H]3[C@@H]4CC=C5C[C@@H](O)CC[C@]5(C)[C@H]4CC[C@]3(C)[C@H]2[C@H](C)C(=O)CCC(C)C)OCC(O)C1O (stereo partly drawn),35.3%
8,CN(C)c1nc(-c2cccs2)n2nc(-c3ccc(Cl)cc3)cc2n1,63.1%
9,O=C1NN(C(=O)c2ccccc2)C(c2ccc(Cl)c(Cl)c2)=C/C1=C\c1ccccc1[N+](=O)[O-],58.5% [6.75 µM]
10,COc1ccc(C(=O)OC2C(OC3C(O)COC(O[C@H]4C[C@H]5[C@@H]6CC=C7C[C@@H](O)CC[C@]7(C)[C@H]6CC[C@]5(C)[C@H]4[C@H](C)C(=O)CCC(C)C)C3OC(=O)C(C)C)OCC(O)C2O)cc1 (stereo partly drawn),-1.62% (active)
11,CCSCC1CC(O)(c2ccccc2)C(c2ccccc2)C(c2ccc(F)cc2)O1 (stereo not drawn),-18.8% (active)
12,Nc1c(N)c2ccccc2c2ccccc12,107%
13,Cc1csc(N/N=C/c2ccncc2)n1,104%
14,COc1ccc(-c2cc(C(=O)Nc3ccc(C)cc3)nc3[nH]c(=O)sc23)cc1,65.5%
15,COc1ccccc1-[n+]1cc(-c2ccc(-c3ccccc3)cc2)n2c1CCCCC2,6.5% (active)
16,COc1ccc(/C=N/NC(N)=S)c(OC)n1,101%
17,Nc1c(Br)cc2c(c1Br)Cc1cc(Cl)ccc1-2,102%
18,Nc1nc(NC2CC2)cc(-c2cccc(Cl)c2Cl)n1,-12.2% (active)
19,COc1cc2c(c(OC)c1O)C(=O)C(OC)C(c1ccc(O)c(O)c1)O2 (stereo not drawn),-23.8% (active)
